Measurements published in the supplement of paper PMC8728848.
About 410 targets per protein were measured; listed, in parts, are those with the strongest signals and a random draw of the rest.

Assays:
Assay in all cases: glycan array binding signal (z-score within array); higher = stronger binding
Conditions in all cases: glycan notation: IUPAC condensed, linker removed
[1] = biological target: Fuc(a1-2)Gal(b1-3)GalNAc(a1-3)[Fuc(a1-2)]Gal(b1-4)GlcNAc
In short: (§1)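 Glycan array data were curated from 3228 arrays in the Consortium for Functional Glycomics database and kept only where the protein sequence was available. Glycan names were converted to IUPAC-condensed notation, and columns mapping to the same glycan were averaged. The binding signal is a within-array Z-score, averaged across arrays of the same protein sequence at different concentrations or buffers and across linkers. Negative Z-scores can be read as non-binding.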

[2] = biological target: Fuc(a1-2)Gal(b1-3)GlcNAc(b1-2)Man(a1-3)[Fuc(a1-2)Gal(b1-3)GlcNAc(b1-2)Man(a1-6)]Man(b1-4)GlcNAc(b1-4)[Fuc(a1-6)]GlcNAc
In short: as §1

[3] = biological target: Fuc(a1-2)Gal(b1-3)[Fuc(a1-4)]GlcNAc(b1-2)Man(a1-3)[Fuc(a1-2)Gal(b1-3)[Fuc(a1-4)]GlcNAc(b1-2)Man(a1-3)]Man(b1-4)GlcNAc(b1-4)GlcNAc
In short: as §1

[4] = biological target: Fuc(a1-2)Gal(b1-3)[Fuc(a1-4)]GlcNAc(b1-2)Man(a1-3)[Fuc(a1-2)Gal(b1-3)[Fuc(a1-4)]GlcNAc(b1-2)Man(a1-6)]Man(b1-4)GlcNAc(b1-4)[Fuc(a1-6)]GlcNAc(b1-4)[Fuc(a1-6)]GlcNAc
In short: as §1

Fuc(a1-2)Gal(b1-4)Glc = biological target: Fuc(a1-2)Gal(b1-4)Glc
In short: as §1

[5] = biological target: Fuc(a1-2)Gal(b1-4)GlcNAc(b1-3)GalNAc
In short: as §1

[6] = biological target: Fuc(a1-2)Gal(b1-4)GlcNAc(b1-6)GalNAc
In short: as §1

[7] = biological target: Fuc(a1-2)[GalNAc(a1-3)]Gal(b1-3)GlcNAc(b1-3)GalNAc
In short: as §1

[8] = biological target: Fuc(a1-2)[GalNAc(a1-3)]Gal(b1-4)GlcNAc(b1-2)Man(a1-3)[Fuc(a1-2)[GalNAc(a1-3)]Gal(b1-4)GlcNAc(b1-2)Man(a1-6)]Man(b1-4)GlcNAc(b1-4)GlcNAc
In short: as §1

[9] = biological target: Fuc(a1-2)[GalNAc(a1-3)]Gal(b1-4)[Fuc(a1-3)]GlcNAc(b1-3)GalNAc
In short: as §1

[10] = biological target: Fuc(a1-2)[GalNAc(a1-4)]Gal(b1-4)GlcNAc
In short: as §1

[11] = biological target: Fuc(a1-3)[Gal(b1-4)]GlcNAc(b1-2)Man
In short: as §1

[12] = biological target: Gal(a1-3)[Gal(a1-4)]Gal(b1-4)GlcNAc
In short: as §1

Gal(a1-4)Gal(b1-4)GlcNAc = biological target: Gal(a1-4)Gal(b1-4)GlcNAc
In short: as §1

Gal(a1-6)Glc = biological target: Gal(a1-6)Glc
In short: as §1

[13] = biological target: Gal(b1-3)GalNAc(a1-3)[Fuc(a1-2)]Gal(b1-4)GlcNAc
In short: as §1

[14] = biological target: Gal(b1-3)GlcNAc(b1-2)Man(a1-3)[Gal(b1-3)GlcNAc(b1-2)Man(a1-6)]Man(b1-4)GlcNAc(b1-4)GlcNAc
In short: as §1

[15] = biological target: Gal(b1-3)GlcNAc(b1-3)Gal(b1-4)GlcNAc(b1-2)[Gal(b1-3)GlcNAc(b1-3)Gal(b1-4)GlcNAc(b1-6)]Man(a1-6)[Gal(b1-3)GlcNAc(b1-3)Gal(b1-4)GlcNAc(b1-2)Man(a1-3)]Man(b1-4)GlcNAc(b1-4)[Fuc(a1-6)]GlcNAc
In short: as §1

Gal(b1-3)GlcNAc6S = biological target: Gal(b1-3)GlcNAc6S
In short: as §1

[16] = biological target: Gal(b1-3)[Fuc(a1-4)]GlcNAc(b1-6)GalNAc
In short: as §1

[17] = biological target: Gal(b1-4)GlcNAc(b1-2)Man(a1-6)[Man(a1-3)]Man(b1-4)GlcNAc(b1-4)GlcNAc
In short: as §1

[18] = biological target: Gal(b1-4)GlcNAc(b1-3)Gal(b1-4)GlcNAc
In short: as §1

[19] = biological target: Gal(b1-4)GlcNAc(b1-3)Gal(b1-4)GlcNAc(b1-2)Man(a1-3)[Gal(b1-4)GlcNAc(b1-3)Gal(b1-4)GlcNAc(b1-2)Man(a1-6)]Man(b1-4)GlcNAc(b1-4)[Fuc(a1-6)]GlcNAc
In short: as §1

[20] = biological target: Gal(b1-4)GlcNAc(b1-3)Gal(b1-4)GlcNAc(b1-3)Gal(b1-4)GlcNAc(b1-2)[Gal(b1-4)GlcNAc(b1-3)Gal(b1-4)GlcNAc(b1-3)Gal(b1-4)GlcNAc(b1-6)]Man(a1-6)[Gal(b1-4)GlcNAc(b1-3)Gal(b1-4)GlcNAc(b1-3)Gal(b1-4)GlcNAc(b1-2)Man(a1-3)]Man(b1-4)GlcNAc(b1-4)[Fuc(a1-6)]GlcNAc
In short: as §1

[21] = biological target: Gal(b1-4)GlcNAc(b1-3)Gal(b1-4)GlcNAc(b1-3)Gal(b1-4)GlcNAc(b1-3)Gal(b1-4)GlcNAc(b1-2)Man(a1-3)[Gal(b1-4)GlcNAc(b1-3)Gal(b1-4)GlcNAc(b1-3)Gal(b1-4)GlcNAc(b1-3)Gal(b1-4)GlcNAc(b1-2)Man(a1-6)]Man(b1-4)GlcNAc(b1-4)GlcNAc
In short: as §1

[22] = biological target: Gal(b1-4)GlcNAc(b1-3)Gal(b1-4)GlcNAc(b1-3)Gal(b1-4)GlcNAc(b1-3)Gal(b1-4)GlcNAc(b1-3)Gal(b1-4)GlcNAc(b1-3)Gal(b1-4)GlcNAc(b1-2)Man(a1-3)[Gal(b1-4)GlcNAc(b1-3)Gal(b1-4)GlcNAc(b1-3)Gal(b1-4)GlcNAc(b1-3)Gal(b1-4)GlcNAc(b1-3)Gal(b1-4)GlcNAc(b1-3)Gal(b1-4)GlcNAc(b1-2)Man(a1-6)]Man(b1-4)GlcNAc(b1-4)GlcNAc
In short: as §1

[23] = biological target: Gal3S(b1-4)[Fuc(a1-3)]Glc6S
In short: as §1

Gal3S6S(b1-4)GlcNAc = biological target: Gal3S6S(b1-4)GlcNAc
In short: as §1

Gal6S(b1-4)GlcNAc6S = biological target: Gal6S(b1-4)GlcNAc6S
In short: as §1

[24] = biological target: GlcNAc(a1-4)Gal(b1-4)GlcNAc(b1-3)Gal(b1-4)GlcNAc
In short: as §1

[25] = biological target: GlcNAc(b1-2)Man(a1-3)[GlcNAc(b1-4)][GlcNAc(b1-2)Man(a1-6)]Man(b1-4)GlcNAc(b1-4)[Fuc(a1-6)]GlcNAc
In short: as §1

[26] = biological target: GlcNAc(b1-3)Gal(b1-4)GlcNAc(b1-3)Gal(b1-4)GlcNAc(b1-3)Gal(b1-4)GlcNAc(b1-3)Gal(b1-4)GlcNAc(b1-2)Man(a1-3)[GlcNAc(b1-3)Gal(b1-4)GlcNAc(b1-3)Gal(b1-4)GlcNAc(b1-3)Gal(b1-4)GlcNAc(b1-3)Gal(b1-4)GlcNAc(b1-2)Man(a1-6)]Man(b1-4)GlcNAc(b1-4)GlcNAc
In short: as §1

[27] = biological target: GlcNAc(b1-4)GlcNAc(b1-4)GlcNAc(b1-4)GlcNAc(b1-4)GlcNAc
In short: as §1

Kdn(a2-3)Gal(b1-3)GalNAc = biological target: Kdn(a2-3)Gal(b1-3)GalNAc
In short: as §1

[28] = biological target: Neu5Ac(a2-3)Gal(b1-4)GlcNAc(b1-2)[Neu5Ac(a2-3)Gal(b1-4)GlcNAc(b1-4)]Man(a1-3)[GlcNAc(b1-4)][Neu5Ac(a2-3)Gal(b1-4)GlcNAc(b1-4)Man(a1-6)]Man(b1-4)GlcNAc(b1-4)GlcNAc
In short: as §1

[29] = biological target: Neu5Ac(a2-3)Gal(b1-4)GlcNAc(b1-3)Gal(b1-4)GlcNAc(b1-2)Man(a1-3)[Neu5Ac(a2-3)Gal(b1-4)GlcNAc(b1-3)Gal(b1-4)GlcNAc(b1-2)Man(a1-6)]Man(b1-4)GlcNAc(b1-4)GlcNAc
In short: as §1

[30] = biological target: Neu5Ac(a2-3)Gal(b1-4)GlcNAc(b1-6)[Neu5Ac(a2-3)Gal(b1-3)]GalNAc
In short: as §1

[31] = biological target: Neu5Ac(a2-3)Gal(b1-4)[Fuc(a1-3)]GlcNAc6S
In short: as §1

[32] = biological target: Neu5Ac(a2-3)[GalNAc(b1-4)]Gal(b1-4)GlcNAc
In short: as §1

[33] = biological target: Neu5Ac(a2-6)Gal(b1-4)GlcNAc(b1-2)Man(a1-6)[Man(a1-3)]Man(b1-4)GlcNAc(b1-4)GlcNAc
In short: as §1

[34] = biological target: Neu5Ac(a2-6)Gal(b1-4)GlcNAc(b1-3)GalNAc
In short: as §1

[35] = biological target: Neu5Ac(a2-6)Gal(b1-4)GlcNAc(b1-3)[Neu5Ac(a2-6)Gal(b1-4)GlcNAc(b1-6)]GalNAc
In short: as §1

[36] = biological target: Neu5Ac(a2-6)GalNAc(b1-4)GlcNAc6S
In short: as §1

[37] = biological target: Neu5Ac(a2-8)Neu5Ac(a2-3)Gal(b1-4)GlcNAc
In short: as §1

[38] = biological target: Neu5Ac(a2-8)Neu5Ac(a2-8)Neu5Ac
In short: as §1

B1: PX14367B-bvu-516-23-516 (Bacteroides vulgatus) (protein)
chain: LDTIPTTYVDAGSVFGKTGDAEKVLNGGWNYLMETFNSYANPGYGAMLRANDAMGSDVVLNSKYGFRTHNEFSAIYGKGGTNTLSWLLAYRVINDCNGVLDNIDAAEGTQADRNRIKGQALALRGFLYLHLASCYSFAIDKDPDAVCAPIYTQSTDETIAAEGKPASSVSEVYAQSINDLEEALELIPETYVRDAKHKIDNEVVLGILSRACLYARQWEKAKTYSDKLLAKDNYLMTESEYKAGFNSVDNKEWIWGHAQTNDQSNASYQFHYLDTTTKGSYYYSFNVDPYFRDLFEDGDYRKEMLFWATDPGADVESAAYVWMRNSKFRFRDIENQLGDIVLMRVAEIYLINAEAKAHLNDPDAINKLNDLKTARGAKTIHTNLSQQDLLETIWLERRKELWGEGFSLIDIIRNQQTVVRNAYPEGPIDYIYTDENGQTHTLKKKTQGHRFFNFPDKSAFCPNSKYYLYRITDSEELANKNLYKDHPKLSIYTK
For B1, the “glycan array binding signal (z-score)” value [1] was -0.284, the “glycan array binding signal (z-score)” value [2] was -0.028 and the “glycan array binding signal (z-score)” value [3] was -0.201. For the same binder, the “glycan array binding signal (z-score)” value [4] was -0.237, the “glycan array binding signal (z-score)” value (Fuc(a1-2)Gal(b1-4)Glc) was -0.35 and the “glycan array binding signal (z-score)” value [5] was -0.282. For the same binder, the “glycan array binding signal (z-score)” value [6] was -0.204, the “glycan array binding signal (z-score)” value [7] was -0.26 and the “glycan array binding signal (z-score)” value [8] was 7.56. For the same binder, the “glycan array binding signal (z-score)” value [9] was 0.034, the “glycan array binding signal (z-score)” value [10] was 4.75 and the “glycan array binding signal (z-score)” value [11] was -0.331. For the same binder, the “glycan array binding signal (z-score)” value [12] was 5.23, the “glycan array binding signal (z-score)” value (Gal(a1-4)Gal(b1-4)GlcNAc) was -0.328 and the “glycan array binding signal (z-score)” value (Gal(a1-6)Glc) was -0.252. For the same binder, the “glycan array binding signal (z-score)” value [13] was -0.361, the “glycan array binding signal (z-score)” value [14] was 7.76 and the “glycan array binding signal (z-score)” value [15] was 4.21. The “glycan array binding signal (z-score)” value (Gal(b1-3)GlcNAc6S) was -0.243, the “glycan array binding signal (z-score)” value [16] was 4.48 and the “glycan array binding signal (z-score)” value [17] was 4.25. For the same binder, the “glycan array binding signal (z-score)” value [18] was -0.337, the “glycan array binding signal (z-score)” value [19] was 0.011 and the “glycan array binding signal (z-score)” value [20] was 7.91. The “glycan array binding signal (z-score)” value [21] was 0.812, the “glycan array binding signal (z-score)” value [22] was 7.87 and the “glycan array binding signal (z-score)” value [23] was 2.87. The “glycan array binding signal (z-score)” value (Gal3S6S(b1-4)GlcNAc) was -0.262, the “glycan array binding signal (z-score)” value (Gal6S(b1-4)GlcNAc6S) was 6.08 and the “glycan array binding signal (z-score)” value [24] was -0.2. The “glycan array binding signal (z-score)” value [25] was -0.049, the “glycan array binding signal (z-score)” value [26] was -0.276 and the “glycan array binding signal (z-score)” value [27] was -0.245. For the same binder, the “glycan array binding signal (z-score)” value (Kdn(a2-3)Gal(b1-3)GalNAc) was -0.198, the “glycan array binding signal (z-score)” value [28] was -0.262 and the “glycan array binding signal (z-score)” value [29] was -0.164. The “glycan array binding signal (z-score)” value [30] was -0.354, the “glycan array binding signal (z-score)” value [31] was -0.354 and the “glycan array binding signal (z-score)” value [32] was -0.356. The “glycan array binding signal (z-score)” value [33] was 4.55, the “glycan array binding signal (z-score)” value [34] was -0.386 and the “glycan array binding signal (z-score)” value [35] was 0.372. For the same binder, the “glycan array binding signal (z-score)” value [36] was -0.208, the “glycan array binding signal (z-score)” value [37] was -0.353 and the “glycan array binding signal (z-score)” value [38] was -0.342.
